{
  "source": "PubChem BioAssay (EPA / NIEHS)",
  "note": "Records with an inconclusive call do not appear. Activity calls are given as the source filed them. How the source made its calls: active means hit-call score of the fitted dose curve at least 0.9, where 1 is the maximum; inconclusive means response in the unintended direction; inactive means score below 0.9.",
  "data": [
    {"target": "rat Adrenergic, Alpha 1, Non-selective Receptor (Adra1), Adra1a (gene 29412) (UniProt P43140)", "sequence (P43140 whole entry, looked up)": "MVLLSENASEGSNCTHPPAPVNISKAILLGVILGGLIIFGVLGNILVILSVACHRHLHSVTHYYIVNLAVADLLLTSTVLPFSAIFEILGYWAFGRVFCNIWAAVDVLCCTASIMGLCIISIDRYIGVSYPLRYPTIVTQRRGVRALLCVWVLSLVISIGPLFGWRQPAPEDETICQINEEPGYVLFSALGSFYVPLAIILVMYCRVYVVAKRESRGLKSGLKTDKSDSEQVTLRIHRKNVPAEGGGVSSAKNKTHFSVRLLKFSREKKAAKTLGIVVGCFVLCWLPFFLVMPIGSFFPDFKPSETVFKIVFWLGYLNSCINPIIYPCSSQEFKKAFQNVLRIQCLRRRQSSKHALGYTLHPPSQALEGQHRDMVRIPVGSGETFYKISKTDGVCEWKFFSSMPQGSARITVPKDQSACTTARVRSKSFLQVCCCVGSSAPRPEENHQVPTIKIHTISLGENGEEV", "test": "NVS_GPCR_rAdra1_NonSelective: NovaScreen (NVS) G Protein-Coupled Receptor Assay for rat Adrenergic, Alpha 1, Non-selective Receptor (Adra1) (AID 2283289)", "summary_of_the_method": "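Rat forebrain membranes; radioligand displacement read by filter-based scintillation counting 1 h after dosing. Primary screen in duplicate at 25 uM; hits (e.g. ≥30% inhibition) rerun as concentration–response to 50 uM max. Fitted versus DMSO.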", "values": [
      {"compound": "CCN(CC)CCNc1ccc(CNC=O)c2sc3ccc(OC)cc3c(=O)c12", "AC50": "20.1 µM (active)"},
      {"compound": "CCCOc1sc(C(=O)N2CCC(c3cc(CN)ccc3F)CC2)c(C)c1Br", "AC50": "20.6 µM (active)"},
      {"compound": "O=C(O)Cc1cc(I)c(Oc2cc(I)c(O)c(I)c2)c(I)c1", "outcome": "inactive"},
      {"compound": "CCCCCCCCC(=O)O", "outcome": "inactive"},
      {"compound": "CC(=O)NC1(c2cccc(F)c2)CCN(CC[C@@]2(c3ccc(Cl)c(Cl)c3)CN(c3ccccc3)C(=O)CO2)CC1", "AC50": "11.8 µM (active)"},
      {"compound": "NC(=O)N(O)[C@@H]1C=C[C@H](Oc2cccc(Oc3ccc(F)cc3)c2)C1", "outcome": "inactive"},
      {"compound": "CCCCCCCCCCCCc1ccccc1S(=O)(=O)O", "AC50": "38.7 µM (active)"}
    ]},
    {"target": "human Opioid Receptor Mu (Opiate Mu), OPRM1 (gene 4988) (UniProt P35372)", "sequence (P35372 whole entry, looked up)": "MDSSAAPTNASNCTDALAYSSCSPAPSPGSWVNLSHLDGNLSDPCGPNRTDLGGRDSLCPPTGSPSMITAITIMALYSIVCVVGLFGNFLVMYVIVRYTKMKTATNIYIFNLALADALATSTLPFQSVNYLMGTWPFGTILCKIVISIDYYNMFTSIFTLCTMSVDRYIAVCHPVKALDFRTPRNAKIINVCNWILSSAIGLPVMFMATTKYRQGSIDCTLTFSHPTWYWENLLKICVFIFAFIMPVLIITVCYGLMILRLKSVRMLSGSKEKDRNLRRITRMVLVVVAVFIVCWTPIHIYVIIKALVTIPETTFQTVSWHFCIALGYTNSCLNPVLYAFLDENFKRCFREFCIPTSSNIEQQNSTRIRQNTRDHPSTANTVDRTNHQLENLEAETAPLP", "test": "NVS_GPCR_hOpiate_mu: NovaScreen (NVS) G Protein-Coupled Receptor Assay for human Opioid Receptor Mu (Opiate Mu) (AID 2283290);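 further: hits lower bound tracer signal versus DMSO meaning displacement of the ligand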", "summary_of_the_method": "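Radioligand displacement binding on membranes from CHO cells expressing the receptor, 2.5 h after dosing, filter-based scintillation counting; loss of signal vs DMSO baseline. Screened in duplicate at 25 uM, actives then run in concentration series.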", "values": [
      {"compound": "CCN(CC)CCNc1ccc(CNC=O)c2sc3ccc(OC)cc3c(=O)c12", "AC50": "9.79 µM (active)"},
      {"compound": "CCCOc1sc(C(=O)N2CCC(c3cc(CN)ccc3F)CC2)c(C)c1Br", "AC50": "3.97 µM (active)"},
      {"compound": "O=C(O)Cc1cc(I)c(Oc2cc(I)c(O)c(I)c2)c(I)c1", "AC50": "14.3 µM (active)"},
      {"compound": "NC(=O)N1C(=O)C(C(=O)c2cc(Cl)cs2)c2cc(F)c(Cl)cc21", "note": "(stereo unspecified)", "outcome": "inactive"},
      {"compound": "CC(C)(C)c1ccc(O)c(C(C)(C)C)c1", "outcome": "inactive"},
      {"compound": "CC(C)CCCCCCOC(=O)CCCCC(=O)OCCCCCCC(C)C", "outcome": "inactive"},
      {"compound": "CC[C@H](c1ccc(O)cc1)[C@@H](CC)c1ccc(O)cc1", "AC50": "1.1 µM (active)"},
      {"compound": "Cc1oc(-c2ccccc2)nc1CCOc1ccc(C[C@H](Nc2ccccc2C(=O)c2ccccc2)C(=O)O)cc1", "outcome": "inactive"},
      {"compound": "CC(=O)NC1(c2cccc(F)c2)CCN(CC[C@@]2(c3ccc(Cl)c(Cl)c3)CN(c3ccccc3)C(=O)CO2)CC1", "AC50": "10.3 µM (active)"},
      {"compound": "CCCCCCCCCCCCCC[N+](C)(C)C", "AC50": "8.19 µM (active)"},
      {"compound": "NC(=O)N(O)[C@@H]1C=C[C@H](Oc2cccc(Oc3ccc(F)cc3)c2)C1", "outcome": "inactive"},
      {"compound": "CCCCCCCCCCCCc1ccccc1S(=O)(=O)O", "AC50": "15.1 µM (active)"},
      {"compound": "CCC(=C(c1ccc(O)cc1)c1ccc(OCCN(C)C)cc1)c1ccccc1", "AC50": "3.93 µM (active)"},
      {"compound": "CC#C[C@]1(O)CC[C@H]2[C@@H]3CCC4=CC(=O)CCC4=C3[C@@H](c3ccc(N(C)C)cc3)C[C@@]21C", "AC50": "0.908 µM (active)"}
    ]},
    {"target": "guinea pig Serotonin, 5-Hydroxytryptamine Receptor 4 (5HT4), HTR4 (gene 100135548) (UniProt O70528)", "sequence (O70528 whole entry, looked up)": "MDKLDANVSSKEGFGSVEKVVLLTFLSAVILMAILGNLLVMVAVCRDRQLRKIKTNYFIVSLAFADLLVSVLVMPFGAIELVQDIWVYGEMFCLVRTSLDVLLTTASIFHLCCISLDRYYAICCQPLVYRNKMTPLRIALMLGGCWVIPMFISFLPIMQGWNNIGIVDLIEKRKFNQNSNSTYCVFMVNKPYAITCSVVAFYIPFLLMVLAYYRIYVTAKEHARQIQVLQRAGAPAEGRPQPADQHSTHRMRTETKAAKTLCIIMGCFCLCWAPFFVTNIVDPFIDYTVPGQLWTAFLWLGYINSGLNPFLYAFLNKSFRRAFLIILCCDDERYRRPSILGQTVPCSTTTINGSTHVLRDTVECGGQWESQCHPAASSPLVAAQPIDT", "test": "NVS_GPCR_g5HT4: NovaScreen (NVS) G Protein-Coupled Receptor Assay for guinea pig Serotonin, 5-Hydroxytryptamine Receptor 4 (5HT4) (AID 2283294)", "summary_of_the_method": "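Guinea pig striatal membranes; radioligand competitive displacement, filtration and scintillation counting after 1 h. Primary screen in duplicate at 25 uM; actives then tested in concentration series; loss of binding signal fitted relative to DMSO.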", "values": [
      {"compound": "CCN(CC)CCNc1ccc(CNC=O)c2sc3ccc(OC)cc3c(=O)c12", "AC50": "7.23 µM (active)"},
      {"compound": "CCCOc1sc(C(=O)N2CCC(c3cc(CN)ccc3F)CC2)c(C)c1Br", "AC50": "25.9 µM (active)"},
      {"compound": "Cc1oc(-c2ccccc2)nc1CCOc1ccc(C[C@H](Nc2ccccc2C(=O)c2ccccc2)C(=O)O)cc1", "AC50": "25 µM (active)"},
      {"compound": "NC(=O)N(O)[C@@H]1C=C[C@H](Oc2cccc(Oc3ccc(F)cc3)c2)C1", "AC50": "17.6 µM (active)"},
      {"compound": "Nc1cccc2c(N)cccc12", "outcome": "inactive"},
      {"compound": "Oc1cc2ccccc2c2ccccc12", "outcome": "inactive"},
      {"compound": "Cc1cc(C)c(O)c(C)c1", "outcome": "inactive"},
      {"compound": "CCC(=C(c1ccc(O)cc1)c1ccc(OCCN(C)C)cc1)c1ccccc1", "AC50": "0.868 µM (active)"},
      {"compound": "Cc1cc(CCN2CCN(c3nsc4ccccc34)CC2)cc2c1NC(=O)CC2(C)C", "AC50": "15.2 µM (active)"},
      {"compound": "CN1CCN(c2ccccc2/C=C2\\SCCN(c3ccc(Cl)c(Cl)c3)C2=O)CC1", "AC50": "6.07 µM (active)"}
    ]},
    {"target": "rat Serotonin, 5-Hydroxytryptamine Receptor (5HT), Non-Selective Binding, Htr1a (gene 24473) (UniProt P19327)", "sequence (P19327 whole entry, looked up)": "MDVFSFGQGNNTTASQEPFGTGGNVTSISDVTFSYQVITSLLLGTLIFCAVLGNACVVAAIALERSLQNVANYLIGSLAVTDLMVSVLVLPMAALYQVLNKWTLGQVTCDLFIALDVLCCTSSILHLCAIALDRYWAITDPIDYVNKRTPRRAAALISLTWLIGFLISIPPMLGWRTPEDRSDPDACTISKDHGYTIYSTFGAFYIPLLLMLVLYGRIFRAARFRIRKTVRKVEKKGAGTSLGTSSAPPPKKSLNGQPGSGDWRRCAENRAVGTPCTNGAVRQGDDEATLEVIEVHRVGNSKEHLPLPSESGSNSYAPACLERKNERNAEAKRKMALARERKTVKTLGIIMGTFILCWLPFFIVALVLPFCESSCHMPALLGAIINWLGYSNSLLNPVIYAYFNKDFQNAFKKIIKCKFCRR", "test": "NVS_GPCR_r5HT_NonSelective: NovaScreen (NVS) G Protein-Coupled Receptor Assay for rat Serotonin, 5-Hydroxytryptamine Receptor (5HT), Non-Selective Binding (AID 2283295)", "method": "NVS_GPCR_r5HT_NonSelective is a biochemical, single-readout assay that uses extracted gene-proteins from Rat cortical membranes in a tissue-based cell-free assay. Measurements were taken 1 hour after chemical dosing in a 48-well plate.NVS_GPCR_r5HT_NonSelective is one of one assay component(s) measured or calculated from the NVS_GPCR_r5HT_NonSelective assay. It is designed to make measurements of radioligand binding, a form of binding reporter, as detected with scintillation counting signals by Filter-based radiodetection technology.Data from the assay component NVS_GPCR_r5HT_NonSelective was analyzed into 1 assay endpoint. This assay endpoint, NVS_GPCR_r5HT_NonSelective, was analyzed in the positive analysis fitting direction relative to DMSO as the negative control and baseline of activity. Using a type of binding reporter, loss-of-signal activity can be used to understand changes in the binding as they relate to the gene Htr1a. Furthermore, this assay endpoint can be referred to as a primary readout, because the performed assay has only produced 1 assay endpoint. To generalize the intended target to other relatable targets, this assay endpoint is annotated to the gpcr intended target family, where the subfamily is rhodopsin-like receptor.\nBinding assays used specific radioligands (tritiated, iodinated) with non-radioactive competitive displacement ligands in agonist or antagonist protocols (as indicated) and various reference compounds and inhibitors to titrate specific binding to receptors and transporters. Most enzyme assays (CYPs, kinases, phosphatases, proteases, HDACs) used recombinant protein and specific substrates (fluorescence mostly, some colorimetric and radioactive) and inhibitors, followed by a biochemical separation of substrate and product. All assays for the biochemical HTS were initially run in duplicate at a single concentration (10 uM for CYP450 assays and 25 uM for all others). […] Each assay was run with positive and negative controls, and concurrent controls on every plate. The follow-up (secondary) screen tested active chemical-pairs in concentration series, as well as a few additional assays not tested in the primary screen, some selected negative inactives, and several cases re-run in the concentration series for confirmatory purposes.", "values": [
      {"compound": "CCN(CC)CCNc1ccc(CNC=O)c2sc3ccc(OC)cc3c(=O)c12", "AC50": "40.2 µM (active)"},
      {"compound": "CCCOc1sc(C(=O)N2CCC(c3cc(CN)ccc3F)CC2)c(C)c1Br", "AC50": "11.1 µM (active)"},
      {"compound": "CC(=O)NC1(c2cccc(F)c2)CCN(CC[C@@]2(c3ccc(Cl)c(Cl)c3)CN(c3ccccc3)C(=O)CO2)CC1", "AC50": "2.9 µM (active)"},
      {"compound": "O=[N+]([O-])c1ccc(O)cc1", "outcome": "inactive"},
      {"compound": "CN1CCN(c2ccccc2/C=C2\\SCCN(c3ccc(Cl)c(Cl)c3)C2=O)CC1", "AC50": "11.9 µM (active)"}
    ]},
    {"tested_on": "rat Adrenergic, Alpha 1B Receptor (Adra1B), gene 24173", "test": "NVS_GPCR_rAdra1B: NovaScreen (NVS) G Protein-Coupled Receptor Assay for rat Adrenergic, Alpha 1B Receptor (Adra1B) (AID 2283297)", "summary_of_the_method": "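Rat liver membranes, radioligand displacement with filter-based scintillation detection, 1 h incubation. Primary screen in duplicate at 25 uM; actives retested in concentration series; activity relative to DMSO.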", "values": [
      {"compound": "CCN(CC)CCNc1ccc(CNC=O)c2sc3ccc(OC)cc3c(=O)c12", "AC50": "19.4 µM (active)"},
      {"compound": "CCCOc1sc(C(=O)N2CCC(c3cc(CN)ccc3F)CC2)c(C)c1Br", "AC50": "17.3 µM (active)"},
      {"compound": "CCCCCCCC(=O)O", "outcome": "inactive"},
      {"compound": "NC(=O)N(O)[C@@H]1C=C[C@H](Oc2cccc(Oc3ccc(F)cc3)c2)C1", "outcome": "inactive"},
      {"compound": "CCCCCCCCCCCCc1ccccc1S(=O)(=O)O", "AC50": "30.9 µM (active)"},
      {"compound": "CC[C@H](C)[C@@H](C(=O)O)n1sc2ccccc2c1=O", "outcome": "inactive"}
    ]},
    {"target": "rat Adrenergic Receptor, Beta (Adrb), Non-selective Binding, Adrb1 (gene 24925) (UniProt P18090)", "sequence (P18090 whole entry, looked up)": "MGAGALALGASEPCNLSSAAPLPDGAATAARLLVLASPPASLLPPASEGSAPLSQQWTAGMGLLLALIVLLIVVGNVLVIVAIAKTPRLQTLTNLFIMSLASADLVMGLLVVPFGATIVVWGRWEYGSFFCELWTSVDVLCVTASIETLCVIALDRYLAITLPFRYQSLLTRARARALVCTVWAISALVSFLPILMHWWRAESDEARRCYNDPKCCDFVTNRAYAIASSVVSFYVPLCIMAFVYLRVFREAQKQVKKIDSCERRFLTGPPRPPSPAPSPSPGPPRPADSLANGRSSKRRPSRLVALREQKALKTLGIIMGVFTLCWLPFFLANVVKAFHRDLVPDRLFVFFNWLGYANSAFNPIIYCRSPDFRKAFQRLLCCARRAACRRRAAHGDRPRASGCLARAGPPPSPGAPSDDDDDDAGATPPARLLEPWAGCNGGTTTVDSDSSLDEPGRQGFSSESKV", "test": "NVS_GPCR_rAdrb_NonSelective: NovaScreen (NVS) G Protein-Coupled Receptor Assay for rat Adrenergic Receptor, Beta (Adrb), Non-selective Binding (AID 2283298)", "summary_of_the_method": "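Non-selective beta-adrenergic radioligand binding in rat cortical membranes, 1 h incubation, filter-based scintillation read-out. Primary screen 25 uM in duplicate; hits retested in concentration-response up to 50 uM, DMSO baseline.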", "values": [
      {"compound": "CCCOc1sc(C(=O)N2CCC(c3cc(CN)ccc3F)CC2)c(C)c1Br", "AC50": "3.95 µM (active)"},
      {"compound": "O=c1c(-c2ccc(O)cc2)coc2cc(O)ccc12", "outcome": "inactive"},
      {"compound": "CC(C)CCCCCCOC(=O)CCCCC(=O)OCCCCCCC(C)C", "outcome": "inactive"},
      {"compound": "CN1CCN(c2ccccc2/C=C2\\SCCN(c3ccc(Cl)c(Cl)c3)C2=O)CC1", "AC50": "2.29 µM (active)"}
    ]},
    {"target": "rat Adrenergic Receptor, Alpha 2 (Adra2), Non-selective Binding, Adra2a (gene 25083) (UniProt P22909)", "sequence (P22909 whole entry, looked up)": "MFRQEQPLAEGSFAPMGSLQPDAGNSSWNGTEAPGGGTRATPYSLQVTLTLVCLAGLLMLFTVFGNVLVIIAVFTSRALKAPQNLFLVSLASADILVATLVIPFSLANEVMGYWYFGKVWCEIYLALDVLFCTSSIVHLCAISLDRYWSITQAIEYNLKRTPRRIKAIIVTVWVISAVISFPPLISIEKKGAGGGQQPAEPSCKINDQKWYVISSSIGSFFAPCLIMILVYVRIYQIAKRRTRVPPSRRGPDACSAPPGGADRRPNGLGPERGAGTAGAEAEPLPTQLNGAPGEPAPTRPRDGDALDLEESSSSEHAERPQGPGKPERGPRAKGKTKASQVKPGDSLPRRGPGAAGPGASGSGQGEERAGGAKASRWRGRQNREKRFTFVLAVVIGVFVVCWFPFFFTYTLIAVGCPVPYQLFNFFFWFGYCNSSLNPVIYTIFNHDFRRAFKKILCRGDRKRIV", "test": "NVS_GPCR_rAdra2_NonSelective: NovaScreen (NVS) G Protein-Coupled Receptor Assay for rat Adrenergic Receptor, Alpha 2 (Adra2), Non-selective Binding (AID 2283299)", "summary_of_the_method": "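Rat cortical membranes, radioligand competitive displacement read by filter-based scintillation counting 1.25 hours after dosing. Primary screen in duplicate at 25 uM; actives followed up in concentration series.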", "values": [
      {"compound": "CCN(CC)CCNc1ccc(CNC=O)c2sc3ccc(OC)cc3c(=O)c12", "AC50": "13.6 µM (active)"},
      {"compound": "CCCOc1sc(C(=O)N2CCC(c3cc(CN)ccc3F)CC2)c(C)c1Br", "AC50": "23.2 µM (active)"},
      {"compound": "Cc1oc(-c2ccccc2)nc1CCOc1ccc(C[C@H](Nc2ccccc2C(=O)c2ccccc2)C(=O)O)cc1", "AC50": "35.6 µM (active)"},
      {"compound": "NC(=O)N(O)[C@@H]1C=C[C@H](Oc2cccc(Oc3ccc(F)cc3)c2)C1", "outcome": "inactive"},
      {"compound": "Nc1cccc2c(N)cccc12", "AC50": "16.8 µM (active)"}
    ]}
  ]
}
